According to PubChem BioAssay (NCI):
About 83,000 compounds went through this panel and 20% of them were active in at least one assay; those are over-represented in the sample as a whole.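 96-well plates, one dose, 48 hours. Percent growth reported; active if below 10.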 Activity calls are given as the source filed them.

Legend:
Test in all cases: NCI-60 one-dose screen, 48 h (100 = growth as untreated, 0 = no growth, -100 = all killed)
[1] = test system: NCI-H23 lung; conditions: 10 µM unless noted
[2] = test system: NCI-H226 lung; conditions: 10 µM unless noted
[3] = test system: NCI-H322M lung; conditions: 10 µM unless noted
[4] = test system: HOP-62 NSCLC; conditions: 10 µM unless noted
[5] = test system: NCI-H460 lung; conditions: 10 µM unless noted
[6] = test system: HOP-92 NSCLC; conditions: 10 µM
[7] = test system: NCI-H522 lung; conditions: 10 µM unless noted
[8] = test system: 786-0 renal; conditions: 10 µM unless noted
[9] = test system: COLO 205 colon; conditions: 10 µM unless noted
[10] = test system: DU-145 prostate; conditions: 10 µM unless noted
[11] = test system: K-562 leukemia; conditions: 10 µM unless noted
[12] = test system: MALME-3M melanoma; conditions: 10 µM unless noted
[13] = test system: MDA-MB-231 breast; conditions: 10 µM unless noted
[14] = test system: SF-268 CNS; conditions: 10 µM unless noted
[15] = test system: SF-295 CNS; conditions: 10 µM unless noted
[16] = test system: SF-539 CNS; conditions: 10 µM unless noted
[17] = test system: UACC-257 melanoma; conditions: 10 µM unless noted
[18] = test system: A549/ATCC NSCLC; conditions: 10 µM unless noted
[19] = test system: RXF 393 renal; conditions: 10 µM unless noted
[20] = test system: M14 melanoma; conditions: 10 µM unless noted

Measured: growth

N#Cc1cnc2ccc(-c3cnc(N)nc3)cc2c1N1CCc2cc(F)c(Cl)cc21
inactive: [3] 10% | [7] 10.4% | [10] 13.3% | [11] 12% | [13] 14.9%
active: [1] 9.66% | [2] 9.54% | [4] 2.88% | [5] 7.28% | [6] -19% | [8] 3.11% | [9] 6.97% | [12] -11.6% | [14] 5.13% | [15] -8.96% | [16] -12.5% | [17] 8.92%

C[C@@H](Nc1ncnc2ccc(-c3cnc(Cl)c(NS(C)(=O)=O)c3)cc12)c1ccccc1
active: [6] -1.13% | [19] -17.5%
inactive: [1] 55.7% | [2] 64.6% | [3] 68.2% | [4] 36.8% | [5] 60.5% | [18] 54.2% | [8] 45.4% | [9] 80.2% | [10] 34.1% | [11] 73.9% | [12] 59.2% | [13] 49% | [14] 42.5% | [15] 46% | [16] 44.5% | [17] 60.9% | [20] 69.1%

C[C@@H](Nc1c(C#N)cnc2ccc(-c3cnc(Cl)c(NS(C)(=O)=O)c3)cc12)c1ccccc1
active: [1] 6.8% | [2] -3.88% | [5] 2.56% | [6] -14.5% | [18] 4.78% | [8] 4.25% | [10] 7.73% | [12] -12.9% | [19] -40.2% | [14] -1.52% | [15] -20.8% | [16] -20.7% | [20] 4.3%
inactive: [3] 12.1% | [4] 11.6% | [9] 16.5% | [11] 15.3% | [13] 11.5% | [17] 14.8%

COC[C@]12CCC(C)(C)C[C@H]1C1=CC[C@@H]3[C@@]4(C)CCCNC(C)(C)[C@@H]4CC[C@@]3(C)[C@]1(C)CC2
inactive: [4] 46.6% | [18] 10.1% | [14] 33.7%
active: [1] -83.9% | [2] -61.5% | [3] -50.5% | [5] -69% | [6] -3.83% | [8] -83.1% | [9] -59.6% | [10] -39.8% | [11] -43.7% | [12] -68.5% | [13] -53.3% | [19] -93% | [15] -89% | [16] -63.7% | [17] -18.5% | [20] -67.3%

COc1ccc(Cn2cc3c(c2-c2cc(OC)c(OC)c(OC)c2)CCc2c(CN4CCOCC4)noc2-3)cc1
active: [1] 9.12% | [5] 8.85% | [16] 3.49%
inactive: [2] 57.9% | [3] 52.7% | [4] 45% | [6] 100% | [7] 12.3% | [8] 55.4% | [9] 14.9% | [10] 20% | [11] 12.6% | [12] 43.3% | [13] 31.8% | [14] 47.7% | [15] 13.3% | [17] 73.4%

N#Cc1c(-c2cccs2)cc(-c2cnccn2)nc1SCC(=O)Nc1ccc(Br)cc1
inactive: [1] 74.8% | [2] 81.5% | [3] 88.5% | [4] 71.3% | [5] 70.6% | [6] 98.6% | [18] 72.3% | [8] 80.9% | [9] 96.4% | [10] 70% | [11] 67.4% | [12] 118% | [13] 72.2% | [19] 19.3% | [14] 82.3% | [15] 90.2% | [16] 93.3% | [17] 106% | [20] 91.7%

CCNC(=O)N1CCc2cc(OC)c(OCCc3ccc(OC)cc3)cc2C1c1ccc(OC)cc1C (configuration not stated)
active: [5] 1.22% | [7] -8.18% | [8] 9.54% | [19] -12.7% | [16] 6.35%
inactive: [1] 29% | [2] 33.5% | [3] 40.1% | [4] 20.3% | [18] 13.8% | [9] 27.6% | [10] 16.2% | [11] 16.5% | [12] 45.9% | [13] 19.7% | [14] 34% | [15] 10.6% | [17] 50.5% | [20] 20%

CNC(=O)c1cc(Oc2ccc3nc(NC(=O)c4ccc(N5CCOCC5)c(C(F)(F)F)c4)sc3c2)ccn1
inactive: [1] 78.9% | [2] 91.5% | [3] 91.7% | [4] 90.5% | [5] 68.8% | [7] 77.9% | [18] 80.5% | [8] 47.1% | [9] 102% | [10] 98.2% | [11] 71.9% | [12] 94.2% | [13] 84.9% | [14] 92.8% | [15] 26.5% | [16] 68.3% | [17] 96.2% | [20] 85.9%
active: [19] -31.3%

Cc1cc2nc(C(Cl)Cl)nc(-c3cccs3)n2n1
active: [3] -20.6% | [4] -2.2% | [5] -39% | [18] -23.5% | [9] -44.3% | [10] -26.5% | [19] -52.9% | [15] -9.21%
inactive: [1] 10.5% | [2] 86.7% | [7] 46.8% | [8] 77.5% | [11] 35.3% | [12] 39.7% | [13] 11.2% | [14] 28.9% | [16] 17.5% | [17] 33.1%

Nc1ncc(-c2ccc3ncnc(N4CCc5cc(F)c(Cl)cc54)c3c2)cn1
active: [6] -10.9% | [8] 3.19% | [13] 0.108% | [19] -47.5% | [16] 8.74%
inactive: [1] 31.7% | [2] 20.7% | [3] 23% | [4] 19.6% | [5] 23% | [18] 10.4% | [10] 10.8% | [11] 34.6% | [12] 33.6% | [14] 16.9% | [15] 13.2% | [17] 50.6% | [20] 33.8%

O=C(NNc1nc2cc(F)ccc2n2cccc12)c1ccncn1
active: [5] 9.08% | [7] -6.6% | [16] 4.41% | [17] 5.01% | [20] 1.55%
inactive: [1] 30% | [2] 13.2% | [3] 31.7% | [4] 20.5% | [18] 14.7% | [8] 11% | [9] 10.3% | [10] 18.6% | [11] 14.6% | [12] 27.6% | [13] 41.1% | [19] 30.3% | [14] 19.6% | [15] 12.1%

C=C(C)[C@@H]1CC[C@]2(COC)CC[C@]3(C)[C@H](CC[C@@H]4[C@@]5(C)CCCNC(C)(C)[C@@H]5CC[C@]43C)[C@@H]12
active: [5] -30% | [9] -49.2% | [11] -47.7% | [12] -4.67% | [19] -4.43% | [20] -39.4%
inactive: [1] 59.6% | [2] 74.1% | [3] 82.6% | [4] 71.1% | [6] 74.9% | [8] 31.4% | [10] 57.9% | [13] 62.8% | [14] 78.9% | [15] 58.3% | [16] 51.7% | [17] 13.3%

COc1cccc2cc(-c3cc4ccccc4[nH]3)/c(=N\NC(=O)c3ccc(Cl)cc3)oc12
inactive: [1] 44.6% | [2] 44% | [3] 41.5% | [4] 31.3% | [5] 18.4% | [7] 18.7% | [18] 39.8% | [8] 48.5% | [9] 62.1% | [10] 48.3% | [11] 22.1% | [12] 61.7% | [13] 41.3% | [19] 45.9% | [14] 32.9% | [15] 43.2% | [16] 33.1% | [17] 17.4% | [20] 31.9%

COc1cc(-c2nn(C(C)(C)C)cc2-c2ccnc(NCCCNS(=O)(=O)c3ccc(Cl)cc3)n2)ccc1Cl
active: [19] 4.9%
inactive: [1] 73% | [2] 53.8% | [3] 78.2% | [4] 61.7% | [5] 55.1% | [6] 48.6% | [18] 36.3% | [8] 69% | [9] 81.5% | [10] 60.5% | [11] 33.5% | [12] 87.9% | [13] 55.5% | [14] 44.1% | [15] 59.6% | [16] 84.4% | [17] 82.1% | [20] 76.8%

COCCNc1ccc2ncc(C#Cc3cncc(C(=O)Nc4ccc(CN5CCN(C)CC5)c(C(F)(F)F)c4)c3)n2n1
active: [1] -49.6% | [2] -45.9% | [3] -23% | [4] -48.3% | [5] -82.5% | [7] -76.3% | [18] 3.12% | [8] -64.1% | [9] -83.1% | [10] -32.4% | [11] 1.22% | [12] -69.7% | [13] -15% | [19] -84.3% | [14] -55% | [15] -13.9% | [16] -77% | [17] -46.4% | [20] -86.2%

COc1cc2oc(-c3cccc(N)c3)cc(=O)c2c(OC)c1OC
inactive: [1] 110% | [2] 99.9% | [3] 102% | [4] 115% | [5] 106% | [7] 97.4% | [18] 101% | [8] 94.1% | [9] 126% | [10] 108% | [11] 107% | [12] 101% | [13] 100% | [19] 117% | [14] 104% | [15] 93.4% | [16] 99.6% | [17] 119% | [20] 111%
